Compound activity deposited in PubChem BioAssay by several laboratories.
HIF-2a inh: HIF-2a reporter inhibitors, primary screen, luminescence, 786-0 RCC cells; AID 624352, 2012; actives 0.72% (n = 360,000); inhibition, % at 18.8 µM; 786-0 RCC cells HIF-2a reporter, luciferase luminescence, overnight;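 active means inhibition of the luminescence signal of 40% or more relative to plate controls, in a single-dose primary screen at 18.75 µM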
LMP1 NFkB inh: EBV LMP1-driven NF-kappaB luciferase reporter inhibitors, primary screen, cell-based, luminescence, single point; LMP1-induced NF-kappaB luciferase reporter cells; inhibition, % at 12.5 µM; AID 504558, 2011; actives 0.69% (n = 350,000); in the data active means inhibition above about 41%;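 further: 0% = neutral control wells and 100% = reference inhibitor control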
PAX8 inh HTS: inhibitors of PAX8-driven TPO luciferase reporter, primary screen, RMG-I cells, single concentration | inhibition, % at 12.6 µM | actives 1.2% (n = 360,000) | SteadyGlo, 24 h;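 active means mean replicate inhibition at least 60% with every replicate also reaching 60%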;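 further: luciferase light reporting Pax8 driven TPO promoter activity; plate controls were median of neutral control wells for no effect and mitoxantrone controls for full effect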
TRPM1 prom inh: inhibitors of MITF-dependent TRPM1 promoter reporter, primary screen, cell-based, SK-MEL-5, single point, luciferase | SK-MEL-5 TRPM1 promoter luciferase, 24 h | AID 488899, 2010 | actives 0.83% (n = 330,000) | inhibition, % at 12.5 µM;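 active means mean inhibition across replicates of 60% or more, whatever share of single replicates reaches that level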
Shn3 inh set2: reduction of Shn3 3'UTR firefly luciferase signal, primary screen, Schnurri-3 inhibitor project, cell-based, Clone20 osteoblasts, set 2. Clone20 osteoblast Shn3 3'UTR firefly luciferase, 24 h. inhibition, % at 12.5 µM. actives 0.52% (n = 360,000);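 active means mean inhibition of at least 75% with every replicate also reaching 75%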;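 further: 0% = median of neutral control wells and 100% = pilot-screen positive control compound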
Peg3 prom inh: Peg3 promoter-driven luciferase inhibitors, primary screen, cell-based, HeLa, luciferase luminescence | HeLa PEG-Prom luciferase reporter, overnight | inhibition, % at 20 µM | actives 1.7% (n = 360,000) | AID 588405, 2011;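 active means inhibition of at least 50% at 20 µM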
An asterisk follows results filed as active; / = not tested or not shown; ! = repeats disagree. In the library only some 2.8% were active in any assay of this set; here they are far more common.

SMILES	HIF-2a inh	LMP1 NFkB inh	PAX8 inh HTS	TRPM1 prom inh	Shn3 inh set2	Peg3 prom inh
O=C(NC(=S)/C(=C1\CCCCCN1)[N+](=O)[O-])c1ccccc1	22.1	40.3*	/	27.5	32.6	-14.8
C#CCOCCOCCOCCNc1nc(N2CCN(C(=O)CCCCCCCCCCNC(=O)[C@@H](CCC(=O)O)n3cc(CCCCCN)nn3)CC2)nc(N2CCN(C(=O)CCCCCCCCCCNC(=O)[C@H]([C@@H](C)CC)n3cc(CCCCCN)nn3)CC2)n1	-17.4	5.5	/	-7.3	3.1	-40.2
NC(=O)c1ccc(N=Cc2ccc([N+](=O)[O-])s2)cc1	10.4	-18.9	7.2	50.9	58.5	46.9
CCN1C(=O)/C(=C/N(C)C)c2ccccc21	15.4	2.8	34.3	14.2	-30.2	57.4*
O=C(C#Cc1ccccc1)c1ccccc1	5.5	-3.1	46.0	/	99.3*	100.0*
O=C(C[C@H]1CC[C@H]2[C@@H](COC[C@@H](O)CN2C(=O)c2ccccc2)O1)N1CCc2ccccc2C1	/	/	9.0	/	/	/
C[C@H]1CN([C@@H](C)CO)C(=O)Cc2cc(NC(=O)Nc3ccc(C(F)(F)F)cc3)ccc2O[C@H]1CN(C)C(=O)NC1CCCCC1	/	/	78.2*	/	/	/
C[C@H]1CCCCO[C@H](CN(C)C(=O)Nc2cccc3ccccc23)[C@@H](C)CN([C@@H](C)CO)C(=O)c2cc(NC(=O)Nc3ccccc3)ccc2O1	/	/	9.5	/	/	/
CCCCCCCCN1C(=O)[C@H](CC(=O)N2CCN(C(=O)c3ccco3)CC2)C[C@@]2(C(=O)OCC)CCCC=C12	-3.5	/	86.8*	/	/	/
C[C@@H]1CN([C@@H](C)CO)C(=O)Cc2cc(N(C)C)ccc2O[C@@H]1CN(C)Cc1ccc(C(=O)Nc2ccccc2N)cc1	/	/	75.8*	/	/	/
C[C@H]1CN([C@@H](C)CO)C(=O)Cc2cc(NC(=O)NC3CCCCC3)ccc2O[C@H]1CN(C)Cc1ccc(C(=O)O)cc1	/	/	-1.5	/	/	/
O=C(Nc1cccc(-c2cccc(Cl)c2)c1)C1CCN(Cc2ccc(CO)o2)CC1	-13.8	-2.3	10.7	-2.3	4.9	54.5*
C=C1C(=O)[C@]23C[C@H]1CC[C@H]2[C@]1(C)[C@@H](OC(C)=O)CC[C@@](C)(C(=O)O)[C@H]1C[C@@H]3OC(C)=O	-26.2	/	86.2*	/	33.4	33.4
COC(=O)[C@H](C)NC(=O)Nc1ccc(S(N)(=O)=O)cc1	12.6	-3.9	/	5.6	20.0	-7.7
C[C@@H]1CCCCO[C@H](CN(C)Cc2ccc(Cl)c(Cl)c2)[C@@H](C)CN([C@@H](C)CO)C(=O)c2cc(NC(=O)CCC(F)(F)F)ccc2O1	/	/	56.0	/	/	/
COc1cc(/C=N/NS(=O)(=O)c2ccc3ccccc3c2)ccc1OCc1ccc(C(=O)O)cc1	17.9	67.3*	84.2*	64.3*	32.1	-4.8
C/C=C/c1ccc([C@@H]2[C@H](CO)N(CC3CC3)C23CN(C(=O)c2ccc4c(c2)OCO4)C3)cc1	/	/	15.0	/	/	/
Nc1c(N(CCC2=CCCCC2)C(=O)COc2ccc([N+](=O)[O-])cc2)c(=O)[nH]c(=O)n1Cc1ccccc1	0.5	4.3	8.5	51.2	22.0	83.7*
C/C=C/c1cnc2c(c1)C(=O)N([C@@H](C)CO)C[C@@H](C)[C@H](CN(C)Cc1ccc(F)cc1)O2	/	/	0.0	/	/	/
O=C(C(Cl)Cl)N1c2ccccc2OCC1c1ccccc1 (centres undefined)	9.0	4.8	/	5.3	35.5	59.2*
COc1cc(N(C)C)ccc1C=c1c2ccccc2n2c1cc(-c1ccccc1)[n+]2C	89.5*	1.8	88.3*	110.5*	94.6*	99.6*
C[C@@H]1CCCCO[C@H](CN(C)S(=O)(=O)c2ccc(F)cc2)[C@@H](C)CN([C@@H](C)CO)C(=O)c2cc(NC(=O)Nc3ccc(F)cc3)ccc2O1	/	/	61.7*	/	/	/
O=C(N/N=C/c1c(O)ccc2ccccc12)C(=O)N1CCCC1	6.2	23.7	16.5	/	81.8*	30.0
O=C(C[C@@H]1C=C[C@@H](NC(=O)C2CCC2)[C@H](CO)O1)Nc1nccs1	/	/	8.2	/	/	/
CN1c2ccc(-c3ccc(C#N)cc3)cc2[C@@H]2[C@@H](CCN2S(=O)(=O)c2ccc(F)cc2)[C@@H]1CO	/	/	-9.2	/	/	/
SMILES	HIF-2a inh	LMP1 NFkB inh	PAX8 inh HTS	TRPM1 prom inh	Shn3 inh set2	Peg3 prom inh
O=C(N[C@H]1CC[C@H](CCNS(=O)(=O)c2ccc(F)cc2)O[C@@H]1CO)C1CCCC1	/	/	14.8	/	/	/
C[C@@H]1CCCCO[C@@H](CN(C)Cc2ccc(C(F)(F)F)cc2)[C@@H](C)CN([C@H](C)CO)C(=O)c2cc(NC(=O)c3ccccc3)ccc2O1	/	/	13.6	/	/	/
CN(C)C(=O)C[C@@H]1CC[C@H]2[C@@H](COC[C@H](O)CN2C(=O)C2CCOCC2)O1	/	/	-6.2	/	/	/
CNC(=O)C[C@H]1CC[C@@H]2[C@H](COc3ccc(NC(=O)Nc4ccccc4F)cc3C(=O)N2C)O1	/	/	4.5	/	/	/
C[C@@H]1CCCCO[C@@H](CN(C)Cc2ccc(C(F)(F)F)cc2)[C@@H](C)CN([C@@H](C)CO)C(=O)c2cc(NS(=O)(=O)c3ccccc3)ccc2O1	/	/	94.5*	/	/	/
Cc1csc(NC(=O)c2cc3c(s2)CCCCC3)n1	27.4	37.7	/	47.1	70.0	57.7*
Cc1ccc(S(=O)(=O)N[C@@H]2C=C[C@@H](CC(=O)O)O[C@@H]2CO)cc1	/	/	4.0	/	/	/
NC(=O)CSc1nc2cc3c(cc2c(=O)n1CCCC(=O)NCc1ccc2c(c1)OCO2)OCO3	14.3	44.9*	/	42.1	41.5	17.9
CCCNC(=O)C[C@H]1CC[C@@H]2[C@H](COC[C@H](O)CN2C(=O)c2cc(Cl)cc(Cl)c2)O1	/	/	-1.8	/	/	/
Cc1ccc(-n2ccc(=O)c(C(=O)Nc3ccc(S(=O)(=O)N4CCOCC4)cc3)n2)cc1	12.6	44.9*	3.8	-7.3	-9.3	11.0
O=C(CSc1nnnn1-c1ccccc1)Nc1nsc(-c2ccc(Cl)cc2)n1	-69.7	76.4*	/	4.7	52.6	-69.8
CO[C@H]1CN(C)C(=O)c2cc(NS(=O)(=O)c3cn(C)cn3)ccc2OC[C@@H](C)N(C)C[C@H]1C	/	/	-5.6	/	/	/
Cc1ccc(S(=O)(=O)N(C)C[C@@H]2OCCCC[C@H](C)Oc3ccc(NC(=O)Nc4ccc(F)cc4)cc3C(=O)N([C@H](C)CO)C[C@H]2C)cc1	-3.5	-5.8	63.6*	/	34.2	14.6
Nc1ncnc2c(C3OC(CO)C(O)C3O)scc12 (centres undefined)	49.6*	71.1*	113.8*	82.8*	97.2*	90.1*
CC(C)CN(C(=O)COC(=O)c1cnc(Cl)c(Cl)c1)c1c(N)n(Cc2ccccc2)c(=O)[nH]c1=O	11.5	-1.8	17.6	4.2	3.9	84.8*
C[C@@H]1CN([C@@H](C)CO)C(=O)Cc2cc(N(C)C)ccc2O[C@H]1CN(C)Cc1ccc(C(=O)Nc2ccccc2N)cc1	/	/	77.4*	/	/	/
C[C@H](CO)N1C[C@H](C)[C@H](CN(C)S(=O)(=O)c2ccc(Cl)cc2)Oc2ccc(NS(=O)(=O)c3cccs3)cc2CC1=O	/	/	-21.8	/	/	/
